Results on 28 molecules are retold here after PubChem BioAssay (NCATS).

Assay [1] in a line: High-throughput drug toxicity screening in the BPDCN cell line Cal-1 (AID 1224825; call rule not given here). To be noted: Cal-1 BPDCN cell viability, qHTS; at 45.8 µM (top of the series) unless noted. The essentials: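 CellTiter-Glo luminescence after 48 h compound exposure; percent activity scaled with DMSO as 100% and bortezomib (9.2 uM final) as 0%. Cal-1 cells seeded at 500/well in RPMI, 10% FBS, no phenol red.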
On the technique in general: qHTS replaces the single test concentration by a dilution series.

The nature of assay [2]: qHTS assay for measurement of the activity of small molecule inhibitors on Zika virus induced Caspase-3 activity in human astrocytoma cells (AID 1224859).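 Note: plate controls were ZIKV-infected untreated cells for no effect and uninfected cells for full effect.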 To be noted: SNB-19 ZIKV-induced caspase-3/7, luminescence, 6 h; series mostly up to 45.7 µM. The essentials: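 In SNB-19 cells plated at 250 cells/well and grown 16-20 h, compounds were applied 1 h before ZIKV (2 FFU/cell). Six hours later caspase-3/7 luminescence was recorded.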

Assay [3] can be described thus: qHTS Screen of the MIPE 4.0 Collection Against Ewings Sarcoma (TC71) (AID 1259253). Note: nearly all actives have a fitted effect of over 40% in size. Note: potency is the fitted concentration of half-maximal effect. To be noted: TC71 Ewing sarcoma viability, CellTiter-Glo, 48 h; series mostly up to 45.8 µM. The procedure, abridged:
(§1)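 Dose series incubated 48 h with cells in RPMI plus 5% FBS, glutamine and penicillin/streptomycin; cell viability then quantified via CellTiter-Glo.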

Assay [4] can be described thus: qHTS Screen of the MIPE 4.0 Collection Against Ewings Sarcoma (EW8) (AID 1259255).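 For viability: 100% = DMSO-treated cells and 0% = medium-only wells without cells.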 Note: nearly all actives have a fitted effect of over 35% in size. Note: potency is the fitted concentration of half-maximal effect. The note with it: EW8 Ewing sarcoma viability, CellTiter-Glo, 48 h; series mostly up to 45.8 µM. The procedure, abridged: as §1
Assay [5] is described as follows: qHTS Screen of the MIPE 4.0 Collection Against Ewings Sarcoma (TC32) (AID 1259256). Note: nearly all actives have a fitted effect of over 45% in size. Note: potency is the fitted concentration of half-maximal effect. To be noted: TC32 Ewing sarcoma viability, CellTiter-Glo, 48 h; series mostly up to 45.8 µM. The procedure, abridged:
as §1

A short description of assay [6]: qHTS assay to identify small molecule inhibitors of chordoma cells - UCH-1 (AID 1259355). Note: % is set by controls: 0 for no effect and ±100 for the full control effect; nearly all actives have a fitted effect of over 55% in size. To be noted: UCH-1 chordoma viability, CellTiter-Glo, 48 h, combination, with auranofin plus four topoisomerase inhibitors; series mostly up to 46.1 µM. The procedure, abridged: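 Screening used approved and investigational drugs in 15-point titration against 800 seeded cells per well. A fixed combination of auranofin with camptothecin, doxorubicin, rubitecan and topotecan followed compound addition, and growth was scored by CellTiter-Glo after 48hr.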

The nature of assay [7]: qHTS assay to identify small molecule inhibitors of chordoma cells - UCH-2 (AID 1259356). Note: % is set by controls: 0 for no effect and ±100 for the full control effect. To be noted: UCH-2 chordoma viability, CellTiter-Glo ATP luminescence, 48 h; series mostly up to 46.1 µM.
The nature of assay [8]: qHTS Screen of the MIPE 4.0 Collection Against Ewings Sarcoma (RDES) (AID 1259252). Note: nearly all actives have a fitted effect of over 35% in size. Note: potency is the fitted concentration of half-maximal effect. The note with it: RD-ES Ewing sarcoma viability, CellTiter-Glo, 48 h; series mostly up to 45.8 µM. The essentials: as §1

Structures are written as SMILES. Inconclusive results are not listed. Calls of active or inactive are those of the source. Unless noted, calls come from the whole dose curve; as a rule, active = well fitted curve in the direction sought with a large enough effect; inconclusive = small, poorly fitted or top-dose-only effect, or another doubt; inactive = no such curve, though single readings can be large; an effect the other way counts as inactive or inconclusive.

In the case of `CCOC(=O)c1ccc(C#Cc2ccc3c(c2)C(C)(C)CCS3)nc1`, the viability (% of control) in assay [1] amounted to 47%. Besides, the Potency entry in assay [2], in assay [3], in assay [4], in assay [5], in assay [6] and in assay [7] was “inactive” each time.
Turning to `CN(Cc1cc(Br)cc(Br)c1N)C1CCCCC1`, the viability (% of control) in assay [1] worked out at 107%. Besides, the Potency result in assay [2], in assay [8], in assay [3], in assay [4], in assay [5] and in assay [7] was “inactive” throughout.
Take `CN(C)CCc1c[nH]c2ccc(CS(=O)(=O)N3CCCC3)cc12`: in assay [1], the viability (% of control) turned out to be 93.3%. Further, the Potency result in assay [2], in assay [3], in assay [4], in assay [5], in assay [6] and in assay [7] was “inactive” in each case.
On to `COc1ncnc(NS(=O)(=O)c2ccc(N)cc2)c1OC`, for which the viability (% of control) in assay [1] came to 96.2%. Further, the Potency result in assay [2], in assay [8], in assay [3], in assay [4], in assay [5] and in assay [6] was “inactive” each time. Also, the Potency result in assay [7] was “inactive”.
For `CC[C@H](C)C(=O)O[C@H]1C[C@@H](C)C=C2C=C[C@H](C)[C@H](CC[C@@H]3C[C@@H](O)CC(=O)O3)[C@H]21`, the viability (% of control) in assay [1] was 84.4%. Moreover, the Potency entry in assay [2] and in assay [7] was “inactive” throughout. Besides, the Potency in assay [3] is 14.8 µM (active); in assay [5], 7.43 µM (active).
For `C[C@@H](CN1CC(=O)NC(=O)C1)N1CC(=O)NC(=O)C1`, the viability (% of control) in assay [1] was 14.7%. Further, the Potency result in assay [2], in assay [8], in assay [3], in assay [5], in assay [6] and in assay [7] was “inactive” throughout. In addition, the Potency in assay [4] was 18.7 µM (active).
`NC(N)=NC(N)=NCCc1ccccc1`: the viability (% of control) in assay [1] is 75.1%. Besides, the Potency result in assay [2], in assay [6] and in assay [7] was “inactive” each time. In addition, the Potency in assay [8] is 11.8 µM (active); in assay [3], 18.7 µM (active); in assay [4], 16.6 µM (active).
For `Nc1ccc(S(=O)(=O)Nc2ccccn2)cc1`, in assay [1], the viability (% of control) was determined as 112%. In addition, the Potency entry in assay [2], in assay [8], in assay [3], in assay [4], in assay [5] and in assay [7] was “inactive” each time.
For the molecule `CNCC[C@H](Oc1cccc2ccccc12)c1cccs1`, in assay [1], the viability (% of control) amounted to 39.6%. The Potency entry in assay [2] and in assay [7] was “inactive” each time. Moreover, the Potency in assay [8] was 2.35 µM (active); in assay [3], 2.64 µM (active); in assay [4], 7.43 µM (active); in assay [5] it was 5.26 µM (active).
With `COCCCOc1cc(C[C@@H](C[C@H](N)[C@@H](O)C[C@H](C(=O)NCC(C)(C)C(N)=O)C(C)C)C(C)C)ccc1OC`, in assay [1], the viability (% of control) is 113%. Moreover, the Potency result in assay [2], in assay [8], in assay [3], in assay [4] and in assay [5] was “inactive” each time.
As for `CCOC(=O)c1ccc(OC(=O)CCCCCN=C(N)N)cc1`, the viability (% of control) in assay [1] is 106%. Also, the Potency result in assay [2], in assay [3], in assay [4], in assay [5] and in assay [7] was “inactive” in each case.
On to `NS(=O)(=O)c1cc2c(cc1Cl)NC(C(Cl)Cl)NS2(=O)=O` (stereo not drawn), for which, in assay [1], the viability (% of control) is 94.1%. Further, the Potency result in assay [2], in assay [8], in assay [3], in assay [4], in assay [5] and in assay [6] was “inactive” in each case. Besides, the Potency result in assay [7] is “inactive”.
For the molecule `O[C@@H](CNC[C@H](O)[C@H]1CCc2cc(F)ccc2O1)[C@@H]1CCc2cc(F)ccc2O1`, the viability (% of control) in assay [1] is 2.75%. Besides, the Potency result in assay [2] is “inactive”. Also, the Potency is 20.9 µM (active) in assay [3], 20.9 µM (active) in assay [4] and 23.5 µM (active) in assay [5].
`CCN(CC)CC#CCOC(=O)C(O)(c1ccccc1)C1CCCCC1` (stereo not drawn): the viability (% of control) in assay [1] was found to be 104%. Also, the Potency entry in assay [2], in assay [8], in assay [3], in assay [4], in assay [5] and in assay [6] was “inactive” in each case. Also, the Potency result in assay [7] was “inactive”.
In the case of `NC1(c2ccc(-c3nc4ccn5c(=O)[nH]nc5c4cc3-c3ccccc3)cc2)CCC1`, the viability (% of control) in assay [1] is 4.61%. In addition, in assay [2], the Potency entry was “inactive”. Further, the Potency is 23.5 µM (active) in assay [8], 20.9 µM (active) in assay [3], 4.69 µM (active) in assay [4] and 13.2 µM (active) in assay [5].
For `COC(=O)Nc1nc2ccc(C(=O)c3ccccc3)cc2[nH]1`, in assay [1], the viability (% of control) turned out to be 22%. The Potency entry in assay [2], in assay [6] and in assay [7] was “inactive” in each case. Besides, the Potency was 1.48 µM (active) in assay [3], 0.526 µM (active) in assay [4] and 0.418 µM (active) in assay [5].
Turning to `CC(C)NCC(O)c1ccc(NS(C)(=O)=O)cc1` (stereo not drawn), the viability (% of control) in assay [1] was determined as 120%. Moreover, the Potency entry in assay [2], in assay [6] and in assay [7] was “inactive” in each case. Moreover, the Potency in assay [3] and in assay [4] was 16.6 µM (active) each time.
On to `Cc1c(-c2ccc(O)cc2)n(Cc2ccc(OCCN3CCCCCC3)cc2)c2ccc(O)cc12`, for which, in assay [1], the viability (% of control) was found to be 121%. Besides, the Potency entry in assay [2], in assay [3], in assay [4] and in assay [5] was “inactive” throughout.
With `Cc1noc(NS(=O)(=O)c2ccc(N)cc2)c1C`, the viability (% of control) in assay [1] came out at 96.8%. Further, the Potency entry in assay [2], in assay [8], in assay [3], in assay [4], in assay [5] and in assay [6] was “inactive” each time. Also, in assay [7], the Potency result is “inactive”.
Regarding `Cc1cc(NS(=O)(=O)c2ccc(N)cc2)no1`, the viability (% of control) in assay [1] came to 82.3%. Also, the Potency result in assay [2], in assay [8], in assay [3], in assay [4], in assay [5] and in assay [6] was “inactive” throughout. In assay [7], the Potency result is “inactive”.
Turning to `CC(C)(C)C(=O)OCOP(=O)(COCCn1cnc2c(N)ncnc21)OCOC(=O)C(C)(C)C`, the viability (% of control) in assay [1] is 2.56%. Moreover, the Potency entry in assay [2], in assay [5], in assay [6] and in assay [7] was “inactive” in each case. Moreover, the Potency was 0.372 µM (active) in assay [8], 0.833 µM (active) in assay [3] and 0.209 µM (active) in assay [4].
As for `CC(C)C1CCC(C(=O)N[C@H](Cc2ccccc2)C(=O)O)CC1` (stereo partly drawn), the viability (% of control) in assay [1] stood at 99.1%. For the same molecule, the Potency result in assay [2], in assay [8], in assay [3], in assay [4], in assay [5] and in assay [6] was “inactive” in each case. In assay [7], the Potency result is “inactive”.
For `S=P(N1CC1)(N1CC1)N1CC1`, the viability (% of control) in assay [1] was determined as 27.1%. In addition, the Potency entry in assay [2], in assay [6] and in assay [7] was “inactive” each time. Moreover, the Potency in assay [8] was 16.6 µM (active); in assay [3] it was 16.6 µM (active); in assay [4], 6.62 µM (active); in assay [5], 2.64 µM (active).
`CCCCS(=N)(=O)CCC(N)C(=O)O` (stereo not drawn): the viability (% of control) in assay [1] is 34.2%. Also, the Potency entry in assay [2], in assay [3], in assay [4] and in assay [5] was “inactive” in each case. In assay [8], the Potency was 14.8 µM (active).
For `COc1ccccc1OCC(O)COC(N)=O` (stereo not drawn), in assay [1], the viability (% of control) stood at 124%. For the same molecule, the Potency entry in assay [2], in assay [3], in assay [4], in assay [5], in assay [6] and in assay [7] was “inactive” each time.
Turning to `NC(=O)c1cccc(N)c1`, the viability (% of control) in assay [1] worked out at 109%. The Potency result in assay [2], in assay [8], in assay [3], in assay [4] and in assay [5] was “inactive” throughout.
Regarding `CC(=O)[C@H]1CC[C@H]2[C@@H]3CCC4=CC(=O)CC[C@]4(C)[C@H]3CC[C@]12C`, the viability (% of control) in assay [1] came out at 79.9%. Besides, the Potency entry in assay [2] was “inactive”. Also, the Potency in assay [8] is 3.32 µM (active); in assay [3], 3.32 µM (active); in assay [4] it was 9.35 µM (active); in assay [5], 3.72 µM (active).
With `CCN[C@H]1C[C@H](C)S(=O)(=O)c2sc(S(N)(=O)=O)cc21`, the viability (% of control) in assay [1] came out at 102%. Besides, the Potency result in assay [2], in assay [8], in assay [3], in assay [4], in assay [5] and in assay [6] was “inactive” each time. Also, the Potency entry in assay [7] is “inactive”.
